# Source: the supplement of paper PMC10681739
# Tests used:
# [1] = molecular target: T1, ETS1 (UniProt P14921); test: ETS1 binding intensity (PBM fluorescence), ETS1 alone (arbitrary fluorescence units); higher = stronger binding; conditions: ETS1 concentration 1 nM; RUNX1 concentration 0 nM
# T1 sequence: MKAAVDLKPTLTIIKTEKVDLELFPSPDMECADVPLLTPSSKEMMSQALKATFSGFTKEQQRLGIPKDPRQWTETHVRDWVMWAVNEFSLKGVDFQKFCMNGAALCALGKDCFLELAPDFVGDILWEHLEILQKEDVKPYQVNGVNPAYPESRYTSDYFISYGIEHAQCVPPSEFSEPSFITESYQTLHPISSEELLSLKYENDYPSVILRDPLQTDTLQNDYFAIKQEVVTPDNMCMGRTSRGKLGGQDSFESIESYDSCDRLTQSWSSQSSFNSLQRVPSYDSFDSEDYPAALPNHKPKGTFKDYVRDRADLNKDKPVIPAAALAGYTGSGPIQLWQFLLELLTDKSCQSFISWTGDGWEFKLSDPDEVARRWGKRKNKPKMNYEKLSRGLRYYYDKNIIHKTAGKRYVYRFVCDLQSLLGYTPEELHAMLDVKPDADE
# [2] = molecular target: RUNX1 (UniProt Q01196); test: RUNX1 binding intensity (PBM fluorescence), RUNX1 alone (arbitrary fluorescence units); higher = stronger binding; conditions: RUNX1 concentration 2 nM; ETS1 concentration 0 nM
# Method: (§1)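 Cooperative gcPBM on 36-bp genomic probes with neighbouring ETS1 and RUNX1 sites. Recombinant human RUNX1 (2 nM) was incubated alone or with ETS1 (25 nM) and detected with anti-RUNX1 antibody plus Alexa488 secondary. Values are medians over 4 replicate spots; the RUNX1+ETS1 data were normalised to the RUNX1-only data. The probes sit in constant array flanks that are not printed.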
# [3] = molecular target: T1, ETS1; test: ETS1 binding intensity (PBM fluorescence) in presence of RUNX1, normalised to ETS1-only experiment (arbitrary fluorescence units); higher = stronger binding; conditions: ETS1 concentration 1 nM; RUNX1 concentration 25 nM
# [4] = molecular target: RUNX1 (UniProt Q01196); test: RUNX1 binding intensity (PBM fluorescence) in presence of ETS1, normalised to RUNX1-only experiment (arbitrary fluorescence units); higher = stronger binding; conditions: RUNX1 concentration 2 nM; ETS1 concentration 25 nM
# Method: as §1
# 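Throughout, for RUNX1 binding intensity (PBM fluorescence) in presence of ETS1, normalised to RUNX1-only experiment: Full-length recombinant human ETS1 or RUNX1 bound to double-stranded 36-bp genomic probes on microarrays, detected by protein-specific primary antibody and Alexa488 secondary, spot fluorescence as median of four replicate spots.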
# 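Throughout, for RUNX1 binding intensity (PBM fluorescence), RUNX1 alone: Full-length recombinant human RUNX1 bound to double-stranded 36-bp genomic probes on a high-density microarray, scored as Alexa488 fluorescence per spot via anti-RUNX1 antibody, median of four replicate spots.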
# Sequence of RUNX1 (Q01196 whole entry): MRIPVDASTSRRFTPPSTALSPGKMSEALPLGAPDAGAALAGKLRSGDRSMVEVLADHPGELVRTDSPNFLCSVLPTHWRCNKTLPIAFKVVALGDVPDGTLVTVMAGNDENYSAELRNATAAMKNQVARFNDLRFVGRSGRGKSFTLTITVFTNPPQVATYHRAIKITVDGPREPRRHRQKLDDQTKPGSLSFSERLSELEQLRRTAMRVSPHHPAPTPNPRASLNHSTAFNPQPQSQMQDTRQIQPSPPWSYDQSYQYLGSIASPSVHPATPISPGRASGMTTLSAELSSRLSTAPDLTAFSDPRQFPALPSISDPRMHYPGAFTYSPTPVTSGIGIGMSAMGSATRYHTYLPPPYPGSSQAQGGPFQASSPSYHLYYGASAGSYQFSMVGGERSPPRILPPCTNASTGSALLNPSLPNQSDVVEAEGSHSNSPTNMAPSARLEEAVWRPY
sequence,measurement,setting,value
TTGGTCAGCCTGCTTCCGGCTGTGGCTTCAGTTAGT,ETS1 binding intensity,[1],1770
same,RUNX1 binding intensity,[2],774
same,ETS1 binding intensity,[3],1920
same,RUNX1 binding intensity,[4],1420
GTCCCACGCGACTTCCTGCGGGAAACATGGCGGCAT,ETS1 binding intensity,[1],1520
same,RUNX1 binding intensity,[2],771
same,ETS1 binding intensity,[3],1820
same,RUNX1 binding intensity,[4],2170
TTGTCACGTCCGGCACGCCGCGAACCGCAAGGAACC,ETS1 binding intensity,[1],571
same,RUNX1 binding intensity,[2],1270
same,ETS1 binding intensity,[3],1800
same,RUNX1 binding intensity,[4],2720
CAGGCCTTTCCTGCTATCGTTTGTGGTTTGAGCAGT,ETS1 binding intensity,[1],429
same,RUNX1 binding intensity,[2],1940
same,ETS1 binding intensity,[3],1120
same,RUNX1 binding intensity,[4],3830
GCGCAAGCAGGAAGCGTTTGCGGTGATCCCGGCGAC,ETS1 binding intensity,[1],1890
same,RUNX1 binding intensity,[2],746
same,ETS1 binding intensity,[3],9000
same,RUNX1 binding intensity,[4],2000
CCTCAAAACCCGGAAACGCCTTGCGGGGCAGTGTGG,ETS1 binding intensity,[1],3330
same,RUNX1 binding intensity,[2],789
same,ETS1 binding intensity,[3],4480
same,RUNX1 binding intensity,[4],1400
ACCCACTTCCTGTTAGAGCATCTTTGCAACCACAGG,ETS1 binding intensity,[1],2010
same,RUNX1 binding intensity,[2],933
same,ETS1 binding intensity,[3],3230
same,RUNX1 binding intensity,[4],3000
CGAAGCCAGGAAATAAGGATAAACCACAGAAAGAAA,ETS1 binding intensity,[1],1060
same,RUNX1 binding intensity,[2],1260
same,ETS1 binding intensity,[3],3180
same,RUNX1 binding intensity,[4],2010
ACCTCAGGTACCGGAAGACCACAATTCCCAGGAGTC,ETS1 binding intensity,[1],2950
same,RUNX1 binding intensity,[2],965
same,ETS1 binding intensity,[3],4740
same,RUNX1 binding intensity,[4],1740
GGGCTATTGTTTCCTCCCCCATGTGACCACAGCCTC,ETS1 binding intensity,[1],418
same,RUNX1 binding intensity,[2],994
same,ETS1 binding intensity,[3],776
same,RUNX1 binding intensity,[4],1290
CCAGCCCAGGAAACAAGGAACCCCAAAGCCACAGGA,ETS1 binding intensity,[1],392
same,RUNX1 binding intensity,[2],828
same,ETS1 binding intensity,[3],579
same,RUNX1 binding intensity,[4],979
GCTTCTGAGGAAGTGCGTTTTGTGGGTAGGTGGAGT,ETS1 binding intensity,[1],706
same,RUNX1 binding intensity,[2],792
same,ETS1 binding intensity,[3],1410
same,RUNX1 binding intensity,[4],878
TATCAATAAGGAAGTACAATCACCAAACCACAAGCC,ETS1 binding intensity,[1],619
same,RUNX1 binding intensity,[2],1170
same,ETS1 binding intensity,[3],2700
same,RUNX1 binding intensity,[4],1140
GACAAAGAGGAAGTCCCCAAAAACCACAATAACAGT,ETS1 binding intensity,[1],910
same,RUNX1 binding intensity,[2],1570
same,ETS1 binding intensity,[3],4080
same,RUNX1 binding intensity,[4],3900
GAGCCTGTTGCTTCCGGTTCAGAGCCCACATGCTGG,ETS1 binding intensity,[1],3070
same,RUNX1 binding intensity,[2],736
same,ETS1 binding intensity,[3],3370
same,RUNX1 binding intensity,[4],1940
AATGATTACCTAACAGGAAAACCACATTGGTCATTT,ETS1 binding intensity,[1],1150
same,RUNX1 binding intensity,[2],1180
same,ETS1 binding intensity,[3],3100
same,RUNX1 binding intensity,[4],1130
TTGTCTGCATCCTGTGCTGTGTGGTAGCTCTGGGTT,ETS1 binding intensity,[1],510
same,RUNX1 binding intensity,[2],702
same,ETS1 binding intensity,[3],541
same,RUNX1 binding intensity,[4],1490
ACAGAGCAGGAAGCAGCCCTCACCACAGATGAAGCA,ETS1 binding intensity,[1],686
same,RUNX1 binding intensity,[2],760
same,ETS1 binding intensity,[3],1210
same,RUNX1 binding intensity,[4],1360
TGAGCTCAGGCCGGAAGCGGTGGATGATGGCACACA,ETS1 binding intensity,[1],9910
same,RUNX1 binding intensity,[2],716
same,ETS1 binding intensity,[3],8670
same,RUNX1 binding intensity,[4],1560
CTGAAACAGGAAACAGACAAAGCCACAAGGTTCGCA,ETS1 binding intensity,[1],1840
same,RUNX1 binding intensity,[2],746
same,ETS1 binding intensity,[3],5750
same,RUNX1 binding intensity,[4],1780
ACTCCTCCCGCTTCCGCTGCCGCAGCCGGTCGTAAC,ETS1 binding intensity,[1],1280
same,RUNX1 binding intensity,[2],1310
same,ETS1 binding intensity,[3],1680
same,RUNX1 binding intensity,[4],3470
TGGAGTGGAGGAAGTGGTGTTACCACAGCTCAGAGG,ETS1 binding intensity,[1],1050
same,RUNX1 binding intensity,[2],726
same,ETS1 binding intensity,[3],2680
same,RUNX1 binding intensity,[4],1230
TCCCTCATGAGCTTCTTCCGCCCGCAACACGAGACT,ETS1 binding intensity,[1],481
same,RUNX1 binding intensity,[2],1280
same,ETS1 binding intensity,[3],481
same,RUNX1 binding intensity,[4],1840
AGAAGGCGCCGGAAGTGGTCCCGCAGAGGCGGGGTG,ETS1 binding intensity,[1],8990
same,RUNX1 binding intensity,[2],725
same,ETS1 binding intensity,[3],14100
same,RUNX1 binding intensity,[4],2500
CTCCGGCGGAAGTTGTCTCTTCGCCGCCGCCGCAGC,ETS1 binding intensity,[1],3590
same,RUNX1 binding intensity,[2],792
same,ETS1 binding intensity,[3],5200
same,RUNX1 binding intensity,[4],1690
TGGCTTTGCAGAAGGAAGCTGTGGTTTCTGGTCTTC,ETS1 binding intensity,[1],620
same,RUNX1 binding intensity,[2],869
same,ETS1 binding intensity,[3],3340
same,RUNX1 binding intensity,[4],1010
AGTCTAACCAACAAAGGATGTGGTAGGTAAAAGGTT,ETS1 binding intensity,[1],1250
same,RUNX1 binding intensity,[2],834
same,ETS1 binding intensity,[3],2640
same,RUNX1 binding intensity,[4],959
CTCTAGAGGCTTCCTGCCCAACCACCAAGAAAAAGC,ETS1 binding intensity,[1],598
same,RUNX1 binding intensity,[2],817
same,ETS1 binding intensity,[3],668
same,RUNX1 binding intensity,[4],1180
GACATATCCTGCATTCTCAGAAAAACCACAGGCTAG,ETS1 binding intensity,[1],391
same,RUNX1 binding intensity,[2],1290
same,ETS1 binding intensity,[3],1050
same,RUNX1 binding intensity,[4],2000
TGATCAGCAAAAGGAAGTGGTTAACATGGCCCAGAA,ETS1 binding intensity,[1],1540
same,RUNX1 binding intensity,[2],825
same,ETS1 binding intensity,[3],4770
same,RUNX1 binding intensity,[4],1990
TGGAGTGAAGCGGCTTCCTTGCGGTTGTGTGCGTGT,ETS1 binding intensity,[1],403
same,RUNX1 binding intensity,[2],1900
same,ETS1 binding intensity,[3],799
same,RUNX1 binding intensity,[4],2630
AGCAACAACAAAGGAAGTGGCGGCCGCAGGGGGAGG,ETS1 binding intensity,[1],1320
same,RUNX1 binding intensity,[2],795
same,ETS1 binding intensity,[3],2160
same,RUNX1 binding intensity,[4],909
AGCGTTGTCTTCCGGCCTCAACCACTCAGCGACCGG,ETS1 binding intensity,[1],14400
same,RUNX1 binding intensity,[2],751
same,ETS1 binding intensity,[3],10600
same,RUNX1 binding intensity,[4],1760
ACCATAAGGACCGGAAGCAGAGACCACACTGGTGCT,ETS1 binding intensity,[1],7910
same,RUNX1 binding intensity,[2],831
same,ETS1 binding intensity,[3],12600
same,RUNX1 binding intensity,[4],1440
TTACTGCCGGAACTTGGGACCTTTGTAACCACGTCT,ETS1 binding intensity,[1],524
same,RUNX1 binding intensity,[2],768
same,ETS1 binding intensity,[3],586
same,RUNX1 binding intensity,[4],875
CACTTCCCGTGGGAGGATCTTGGGCTGCGGCTAGGG,ETS1 binding intensity,[1],421
same,RUNX1 binding intensity,[2],803
same,ETS1 binding intensity,[3],802
same,RUNX1 binding intensity,[4],1850
AGGAGAAGGAAGAGGATGTTGAGGTTGGGGGAAACC,ETS1 binding intensity,[1],1610
same,RUNX1 binding intensity,[2],726
same,ETS1 binding intensity,[3],2530
same,RUNX1 binding intensity,[4],882
